An excerpt weighted towards active compounds, which were near 0.52% of everything screened.
Tb PFK block: qHTS Assay to Find Inhibitors of T. brucei phosphofructokinase | ATP-dependent 6-phosphofructokinase (Trypanosoma brucei brucei), O15648 | T. brucei PFK, ADP-Glo luminescence | Potency, µM (highest dose often 57.5 µM), without a hit: at the top dose activity, negative = inhibition, usual class: inhibitors | actives 0.17% (n = 330,000) | AID 485367, 2010;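 further: 0% = uninhibited 1x PFK enzyme wells and -100% = no-enzyme wells; nearly all actives have a fitted effect of over 60% in size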
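ADP-Glo luminescence quantified ADP after 45 min at room temperature, with 1.25 nM T. brucei PFK, 0.1 mM ATP and 0.5 mM fructose-6-phosphate in pH 8.0 TEA buffer. qHTS titrations up to 57 µM; curves classified by quality.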
GCN5L2 inh: qHTS Assay for Inhibitors of GCN5L2; Histone acetyltransferase KAT2A (Homo sapiens), Q92830; GCN5L2 HAT assay, ThioGlo1 CoA-SH fluorescence; Potency, µM (doses to about 58.9 µM), for the others: at the highest dose activity change, negative = inhibition, hits mostly inhibitors; actives 0.21% (n = 390,000); AID 504327, 2011
Target sequence (Q92830 whole entry, looked up): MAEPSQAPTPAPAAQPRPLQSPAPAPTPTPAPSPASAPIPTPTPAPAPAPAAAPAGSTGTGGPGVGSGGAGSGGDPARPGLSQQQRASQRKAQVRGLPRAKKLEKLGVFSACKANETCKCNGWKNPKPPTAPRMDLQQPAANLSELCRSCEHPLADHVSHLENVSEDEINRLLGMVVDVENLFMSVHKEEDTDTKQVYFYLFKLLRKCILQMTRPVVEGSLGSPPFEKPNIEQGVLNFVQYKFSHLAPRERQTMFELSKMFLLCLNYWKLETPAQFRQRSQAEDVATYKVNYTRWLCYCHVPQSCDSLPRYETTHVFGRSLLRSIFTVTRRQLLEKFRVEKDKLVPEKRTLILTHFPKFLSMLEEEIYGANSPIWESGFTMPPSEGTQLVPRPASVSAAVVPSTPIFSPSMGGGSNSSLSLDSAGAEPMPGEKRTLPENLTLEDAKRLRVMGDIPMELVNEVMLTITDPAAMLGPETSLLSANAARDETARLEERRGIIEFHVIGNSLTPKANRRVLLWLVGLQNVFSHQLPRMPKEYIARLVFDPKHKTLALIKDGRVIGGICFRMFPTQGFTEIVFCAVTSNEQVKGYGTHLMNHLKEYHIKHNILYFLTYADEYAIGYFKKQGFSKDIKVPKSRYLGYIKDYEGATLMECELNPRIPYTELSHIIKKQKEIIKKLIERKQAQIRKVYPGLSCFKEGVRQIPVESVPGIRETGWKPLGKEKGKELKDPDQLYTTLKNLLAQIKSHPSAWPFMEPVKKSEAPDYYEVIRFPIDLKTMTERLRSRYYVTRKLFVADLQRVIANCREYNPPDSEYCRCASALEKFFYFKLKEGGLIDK
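Titration-based screen in which CoA formation is detected via maleimide probe ThioGlo1 (50uM) turning fluorescent on thiol reaction; substrates H3(1-25) 75uM and acetyl-CoA 70uM, GCN5L2 20nM, 20 min incubation at room temperature.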
Tb PGK inh: qHTS Assay to Find Inhibitors of Phosphoglycerate Kinase; Phosphoglycerate kinase, glycosomal (Trypanosoma brucei brucei), P07378; PGK/GAPDH coupled, Kinase-Glo luminescence, 60 min; Potency, µM (highest dose often 57.5 µM), for the others: at the highest dose activity change, negative = inhibition, usual class: inhibitors; AID 602233, 2012; actives 0.043% (n = 380,000); further: nearly all actives have a fitted effect of over 60% in size
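Recombinant glycosomal PGK reaction used 1,3-bisphosphoglycerate generated in-well by GAPDH (100nM final) in 100mM TEA pH 7.6, 5mM MgCl2, 0.01% Tween-20. After 60 minutes at room temperature, ATP was read by Kinase-Glo Plus luminescence end-point.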
USP2a block: qHTS Assay for Inhibitors of Ubiquitin-specific Protease USP2a Using CHOP2 as the Reporter; Ubiquitin carboxyl-terminal hydrolase 2 (Homo sapiens), O75604; USP2 core, Ub-CHOP2 coupled fluorogenic reporter, 485/531; Potency, µM (doses to about 38.3 µM), for inactives: at the top dose activity change, negative = inhibition, usual class: inhibitors; actives 0.01% (n = 330,000); AID 463254, 2010;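 further: plate controls were DMSO wells for no effect and full inhibition by NEM control for full effect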
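USP2 core (10nM final) preincubated 30min RT with compound in 20mM Tris-HCl pH 8.0, 2mM CaCl2, 2mM beta-mercaptoethanol, 0.05% CHAPS; 25nM Ub-CHOP2 plus 25nM reporter substrate added, fluorescence (Ex485/Em531) read after 60min.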
GLS inh: qHTS for Inhibitors of Glutaminase (GLS). Potency, µM (top dose mostly 45.5 µM), for inactives: at the highest dose activity change, negative = inhibition, most hits filed as inhibitors. Glutaminase kidney isoform, mitochondrial (Homo sapiens), O94925. actives 0.21% (n = 410,000). GLS enzymatic activity, qHTS titration. AID 624170, 2012
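Assay buffer: 45 mM KH2PO4 pH 8.2, 0.02% Tween-20. hKGA acts on L-glutamine (1 mM solution added); product glutamate is reported by an oxidase/peroxidase Amplex Red coupling, with fluorescence taken at baseline and 30 min.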
* marks the source's active call; other numbers are inactive results; i = inactive; ? = inconclusive; · = not tested or not shown; ! = a repeat was not active; [ ] = dose if it differs, or a comment. The call rests on the fitted dose curve; in most records, active means well fitted curve in the direction sought with a large enough effect; inconclusive means small, poorly fitted or top-dose-only effect, or another doubt; inactive means no such curve, though single readings can be large; an effect the other way counts as inactive or inconclusive. Unless noted, on the % scale 0 is the no-effect control and ±100 the full control effect; potency means the concentration at half of the fitted maximal effect.

SMILES | Tb PFK block | GCN5L2 inh | Tb PGK inh | USP2a block | GLS inh
C[C@@H]1CO1 | · | 15.3% | · | · | ·
CCCCC/C=C\C/C=C\C/C=C\C/C=C\CCCC(=O)O | -6.6% | 22.4µM*! | · | 0.5% | ·
CCOP(=S)(OCC)Oc1ccc(Cl)cc1Cl | · | -13.9% | · | · | ·
CN1C(=O)C(=Cc2ccc(OCC(=O)Nc3ccccc3)cc2)C(=O)N(C)C1=O | -23.8% | -5.6% | 0.0% | -0.7% | 15.6%
COC(=O)[C@]1(C)CC[C@@]2(C)CC[C@@]3(C)C4=CCc5c(cc(O)c(O)c5C)[C@]4(C)CC[C@@]3(C)C2C1 (some centres not stated) | · | -14.3% | · | · | ·
C#CCN(C)[C@@H](C)Cc1ccccc1 | · | 11.2µM* | · | · | 11.8%
O=C(c1ccccc1)c1ccc(N=Nc2c(O)[nH]c(=O)[nH]c2=O)cc1 | -0.1% | -7.8% | -0.7% | 0.4% | 10µM*
COc1cccc2c1C(=O)c1c(O)c3c(c(O)c1C2=O)C[C@@](O)(C(=O)CO)C[C@@H]3O[C@H]1C[C@H](N)[C@H](OC2CCCCO2)[C@H](C)O1 (some centres not stated) | · | ? | · | · | 15.8µM*
O=Cc1ccc(O)c(O)c1 | -14.4% | -9.5% | 0.6% | 1.4% | ?
CC(C)CC(=O)NC(Oc1ccc(Cl)cc1)C(Cl)(Cl)Cl (configuration not stated) | -4.2% | 0.708µM* | -5.1% | 2.8% | -15.5%
C=CC[C@]1(O)CCC2C3CCC4=CCCCC4C3CCC21C (some centres not stated) | · | -1.1% | · | · | -1.8%
C/C(=C\[C@@H](N)C(=O)O)CP(=O)(O)O | · | -8.1% | · | · | ·
C[C@]12CCC(=O)C=C1CC[C@@H]1[C@H]3CC[C@](C)(O)[C@@]3(C)CC[C@@H]12 | · | · | · | · | -6.3%[99.4 µM]
C=CCN1CC[C@]23c4c5ccc(O)c4O[C@@H]2/C(=N/N=C2\CC[C@@]4(O)C6Cc7ccc(O)c8c7[C@@]4(CCN6CC=C)[C@@H]2O8)CC[C@@]3(O)C1C5 | · | -2.0% | · | · | ·
CC1CC(Cl)CCC1C(=O)OC(C)(C)C (configuration not stated) | · | -3.2% | · | · | ·
C/C(O)=C(/C#N)C(=O)Nc1cc(Br)ccc1Br | · | -10.3% | · | · | ·
CC1(O)CCC2C3CCC4=CC(=O)CCC4(C)C3(F)C(O)CC21C (configuration not stated) | · | · | · | · | 11.0%
O=C(O)c1cc2ccccc2oc1=O | -3.3% | ? | 3.0% | -0.8% | 4.5%
O=C(O)c1ccccc1-c1c2cc(Br)c(=O)cc-2oc2[c]([Hg])c(O)c(Br)cc12 | · | 3.16µM*! | · | · | -20.2%[20 µM]
O=C1NC(=S)N(c2ccccc2)C(=O)/C1=C/c1ccco1 | ? | ? | 7.94µM* | ? | ?
On1ccccc1=S | -25.4% | 12.6µM* | 3.4% | -0.1% | 49.5%
Oc1cc2c(cc1O)[C@H]1c3ccccc3CN[C@@H]1CC2 | 2.39µM* | -2.1% | · | 2.9% | ·
CCCCCc1cc(O)c2c(c1)OC(C)(C)c1ccc(C)cc1-2 | · | · | · | · | -7.3%
CC1=C(O)C(=O)C=C2C1=CC=C1[C@]2(C)CC[C@@]2(C)C3C[C@](C)(C(=O)O)CC[C@@]3(C)CC[C@@]12C (some centres not stated) | · | 12.6µM* | · | · | ·
NC(N)=Nc1ccc2[nH]c3c(c2c1)C[C@@]1(O)[C@H]2Cc4ccc(O)c5c4[C@@]1(CCN2CC1CC1)[C@H]3O5 | ? | 3.55µM* | -2.7% | 0.1% | 45.9%
SMILES | Tb PFK block | GCN5L2 inh | Tb PGK inh | USP2a block | GLS inh
O=C(Nc1ccc(Cl)cc1C(=O)c1ccccc1Cl)c1ccco1 | -1.1% | -0.9% | -11.9% | 1.0% | 3.5%
C[C@]12O[C@H](C[C@]1(O)CO)n1c3ccccc3c3c4c(c5c6ccccc6n2c5c31)CNC4=O | · | ? | · | · | 19.9%
COc1nn(CSP(=S)(OC)OC)c(=O)s1 | · | · | · | · | 22.3%[99.4 µM]
O=C1NC(=O)N(CCc2ccc(F)cc2)C(=O)/C1=C/c1ccco1 | -7.2% | 28.2µM* | ? | -1.9% | 0.0%
O=C(O)c1cc[c]([Hg][Cl])cc1 | 4.26µM* | 0.251µM* | i | -2.1% | ?
NC(Cc1cc(O)c(O)cc1O)C(=O)O (configuration not stated) | 0.849µM* | 0.631µM* | · | ? | ·
O=C1C=CC(=O)c2c(O)cccc21 | · | 0.631µM* | · | · | ·
Nc1cccc2c(O)cccc12 | · | · | -8.6% | · | 12.6µM*
Clc1ccc(CC[C@H](Cn2ccnc2)Sc2c(Cl)cccc2Cl)cc1 | · | -17.8%[21.4 µM] | · | · | -6.4%[20 µM]
CCN1C(=O)C(=C/C=C/c2ccco2)C(=O)N(CC)C1=S | -2.7% | -7.7% | ? | 2.1% | 7.08µM*
Brc1c(Br)c(Br)c2n[nH]nc2c1Br | · | 28.2µM* | · | · | ·
NC(Cc1ccc(Oc2cc(I)c(O)c(I)c2)c(I)c1)C(=O)O (configuration not stated) | · | 14.1µM* | · | · | ?
COc1ccc(OC(=O)Nc2ccc([N+](=O)[O-])cc2OC)cc1 | ? | -17.8% | 7.6% | -1.8% | 12.1%
CN(N=O)c1ccc(O)c(O)c1 | · | 4.47µM* | · | · | ·
CCCCCC(O)C1C(=O)OC(C)C(O)\C=C/C=C\C=C/C=C\C=C(\C)C(O)C(O)C(O)CC(O)CC(O)CC(O)CC(O)CC1O (configuration not stated) | · | -0.7% | · | · | 28.2µM*!
NCCc1cc(O)c(O)cc1O | · | ? | -21.2% | · | 10µM*!
NC(=O)CI | · | 10µM* | · | · | ·
CCCC(Cn1cncn1)c1ccc(Cl)cc1Cl (configuration not stated) | · | -13.2% | · | · | ·
CCC1CN2CCc3cc(OC)c(OC)cc3C2CC1CC1NCCc2cc(OC)c(OC)cc21 (configuration not stated) | · | -1.0% | · | · | ·
C[N+]1([O-])[C@@H]2CC(OC(=O)[C@@H](CO)c3ccccc3)C[C@@H]1[C@H]1O[C@H]12 (some centres not stated) | · | 10µM*! | · | · | 0.4%
C[C@]12CCC3C(CC[C@H]4C[C@@H](O)CC[C@]34C)[C@@H]1CCC2=O (some centres not stated) | · | -4.7% | · | · | ·
O=C1C=Cc2ccccc2C1=O | ? | 28.2µM* | · | -17.7% | ·
Cc1ccc(N2C(=O)/C(=C/c3ccc(CN(CCC#N)S(C)(=O)=O)o3)C(=O)NC2=S)cc1 | -2.1% | -29.3% | ? | 2.5% | 11.2µM*

High-throughput results: PubChem, National Center for Advancing Translational Sciences (NCATS)
